# Screening results (PubChem)
# Shiga toxin inh: blocks Shiga toxin action in Vero cells. inhibition, % at 38.7 µM. AID 2315. Vero cells, Shiga toxin protein synthesis inhibition reporter. 9.2% of 290,000 active; in the data active = inhibition mostly above about 28%, no sharp cut-off; inactive = mostly below about 43%; also: 0% is about no effect
# CHX counter: affects cycloheximide protein synthesis inhibition readout, counter-screen | 12% of 300,000 active | cell reporter, cycloheximide protein synthesis inhibition counterscreen | max response, %; in the data active = max response mostly above about 13%, no sharp cut-off; inactive = mostly below about 14%; also: read at 38.3 µM for the half of the compounds with a filed dose; 0% is about no effect
# FMDV inh: foot and mouth disease virus antiviral activity; FMDV antiviral cell-based qHTS; Potency, µM (series often up to 57.9 µM), without a hit: at the top dose activity change, negative = inhibition, most hits filed as inhibitors; 1.2% of 410,000 active; AID 1159524; calls by dose curve; tested in HEK293T cells; also: read-out not given here; potency is read from the fitted curve at half-maximal effect; % is scaled to controls: 0 for no effect and ±100 for the full control effect; nearly all actives have a fitted effect of over 45% in size
# Sm TGR inh: S. mansoni TGR enzyme inhibition; Q962Y6; purified TGR, DTNB reduction, TNB absorbance 405 nm; Potency, µM (top dose mostly 114 µM), without a hit: top-dose activity change, negative = inhibition, usual class: inhibitors; 3% of 360,000 active; active = well fitted inhibition curve with a large enough effect; inconclusive = small, poorly fitted or top-dose-only effect; inactive = no such curve, though single readings can be large or run the other way; also: potency is read from the fitted curve at half-maximal effect; % is scaled to controls: 0 for no effect and ±100 for the full control effect; nearly all actives have a fitted effect of over 60% in size
#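 TGR 20 nM + NADPH 100 uM (dispensed conc.), cpd preinc 15 min RT; start with NADPH (500 uM addition) then DTNB (15 mM addition). Kinetic TNB absorbance, 405 nm filter. Four-parameter Hill fit across titration.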
# Active calls of the source: *; u = inconclusive; x = no result shown; + = active, no number. A selection: hits, their analogues and other compounds. The true share with any hit is near 12%.
SMILES,Shiga toxin inh,CHX counter,FMDV inh,Sm TGR inh
CC1CCCCN1C(=O)CSc1nnc(-c2ccccc2Cl)o1 (centres undefined),x,x,54.1%,-0.5%
COc1ccccc1N1CCN(C(=O)Cn2c(=O)nc(-c3ccccc3)c3cc(Cl)ccc32)CC1,x,x,24.5%,-5.8%
O=C(NCc1ccc2c(c1)CCN2C(=O)c1ccc(F)cc1)c1cc2ccccc2[nH]1,x,x,-14.6%,-2.9%
CCOc1ccc(-c2cc(C(=O)N3CCN(c4ccccn4)CC3)c3ccccc3n2)cc1,53.9*,35.2*,56.9%,-1.8%
CCCOc1ccc(C(=O)Nc2cccc(-c3nc4ccccc4[nH]3)c2)cc1,x,x,u,-19.3%
O=C(NCc1ccc2c(c1)OCO2)c1ccccn1,-6.1,20.2*,32.0%,-8.1%
Cc1ccc(NC(=O)/C=C/c2ccc([N+](=O)[O-])s2)c(C)c1,+,22.2*,12.6µM*,-23.1%
O=C(CNCc1ccco1)Nc1ccc(N2CCCCCC2)cc1,35.4,30.1*,23.8%,-4.5%
COc1cccc(-c2ccc(SCC(=O)NCCc3ccccc3)nn2)c1,35.5,10.9,17.2%,-4.7%
Cc1ccc(NC(=O)N2CCN(C(=O)c3ccco3)CC2)cc1Cl,-4.5,-3.6,-1.2%,4.5%
O=C(O)c1ccc(N/N=C/C(Br)=C/c2ccccc2)cc1,11.4,25.3*,u,1.12µM*
O=C(Nc1ccc(N2CCCC2=O)cc1)c1cccc(F)c1,76.0*,38.6*,x,-3.4%
Cc1nc2cc(-c3ccc(Cl)cc3)nn2c(C)c1CCC(=O)NCc1ccco1,14.9,12.3,-21.3%,-24.0%
CCOC(=O)C1CCCN(C(=O)c2ccc(C(=O)c3ccccc3)cc2)C1 (centres undefined),x,x,-12.0%,5.4%
COc1ccccc1NC(=O)Cn1c(=O)n(Cc2nc(-c3ccccc3)no2)c(=O)c2ccccc21,x,x,-26.0%,1.0%
COc1ccccc1-c1nc(COc2ccc(Cl)cc2Cl)no1,91.1*,51.7*,75.4%,11.8%
O=C(Nc1ccc(Br)c(C(F)(F)F)c1)c1ccc(C(F)(F)F)cc1,77.8*,36.4*,-22.2%,7.3%
CS(=O)(=O)c1ccc2nc(NC(=O)Nc3cccc(Cl)c3)sc2c1,107.0*,31.5*,-5.4%,-11.7%
CS(=O)(=O)N(CC(=O)Nc1ccc2c(c1)OCO2)Cc1ccc(Cl)cc1,17.0,0.6,0.0%,-3.0%
CCCCn1c(N)c(N(CC)C(=O)CSCc2c(C)noc2C)c(=O)[nH]c1=O,18.2,1.4,-16.2%,-8.8%
COc1ccc(Nc2ccc3c(c2)=NC2(CCCCC2)[N+]=3[O-])cc1,58.9*,26.1*,u,-22.0%
CCCCOc1ccc(OCCNS(=O)(=O)N(C)C)cc1,44.5,20.5*,x,-3.9%
NC(=O)NC(=O)C(Nc1ccc(N2CCCCC2)cc1)c1ccccc1 (centres undefined),121.4*,51.3*,-5.8%,u
CCc1cccc(NC(=O)C2CCCC2)c1,8.5,-1.7,76.1%,1.5%
CCc1cccc(NC(=O)CSc2nncn3c2cc2sccc23)c1,x,x,-1.8%,-4.6%
SMILES,Shiga toxin inh,CHX counter,FMDV inh,Sm TGR inh
COc1ccc(CC(=O)N/N=C/c2ccc(-c3cccc(C(=O)O)c3)o2)cc1OC,194.8*,71.1*,1.7%,-14.3%
CC(C)CC(=O)Nc1ccc2oc(-c3ccncc3)nc2c1,58.6*,24.2*,11.6%,8.3%
C=CCOC(=O)c1ccc(N2CCN(c3ccccc3)CC2)nc1,34.2,20.1*,-7.1%,4.3%
CCS(=O)(=O)N1CCCc2cc(C(=O)Nc3cc([N+](=O)[O-])ccc3C)ccc21,x,x,28.2µM*,-11.7%
COC(=O)c1c(NC(=O)/C=C/c2ccc3c(c2)OCO3)sc(C)c1C,20.8,5.1,-7.7%,-3.5%
COc1cc(C=O)ccc1OCCOc1ccccc1[N+](=O)[O-],85.4*,28.1*,8.4%,-4.7%
CCCCNC(=O)CCC1N=C2c3ccccc3N=C(SCC(=O)NCCc3ccc(OC)c(OC)c3)N2C1=O (centres undefined),x,x,2.1%,5.6%
Cc1ccc(OCC(=O)Nc2nonc2-c2ccc(Br)cc2)cc1C,x,x,-15.6%,-1.5%
Cc1cccc2nc(COc3ccc4ccccc4c3Br)cn12,48.4*,46.0*,4.6%,-18.2%
Cc1cc(C)c(Cn2c3ccccc3c3cnn(CC(=O)NCc4ccc(Cl)cc4)c(=O)c32)c(C)c1,x,x,4.9%,1.2%
COCCCNC(=O)CCCn1c(SCC(=O)c2ccc(Br)cc2)nc2c(sc3ccccc32)c1=O,x,x,-0.5%,-3.1%
COC(=O)c1cccc(Cn2c(Cl)c(/C=N/NC(=O)c3ccco3)sc2=O)c1,3.2,17.9*,12.2%,35.5µM*
COc1cccc(C(=O)Nc2ccc3nc(N4CCOCC4)cc(C)c3c2)c1,8.6,-2.2,-8.9%,4.0%
Nc1nc(-c2ccc(F)cc2)cc(C(F)(F)F)n1,-11.5,-1.4,-18.8%,10.8%
O=C(OCCCOc1ccc(F)cc1)c1ccc(O)cc1O,21.0,21.1*,-13.0%,4.5%
COc1cccc(/C=C2\SC(=O)N(CCC(=O)NCCCn3ccnc3)C2=O)c1,-15.1,9.5,-1.5%,3.8%
